The supplement of paper PMC9925115
± gives the uncertainty stated by the source.

tested on: FLX1; assay: cell viability z-score within plate (CellTiter-Glo), mean of 3 biological replicates; higher = higher viability relative to plate (less growth inhibition); settings: 2 µM; time (hr): 120
Procedure: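 FLX1 fibrolamellar carcinoma cells (DNAJB1-PRKACA fusion), 600 cells/well in 384-well plates, treated with a Selleck kinase inhibitor library (L1200) at 2 uM for 5 days (120 hr); viability by CellTiter-Glo. A z-score was computed within each plate and averaged over three biological replicates.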

Row | SMILES | cell viability z-score within plate
1 | CNc1nc(Nc2cnn([C@H]3CCN(C4COC4)C[C@@H]3F)c2Cl)ncc1C(F)(F)F | -0.856 ± 0.51
2 | Cc1cc(Nc2cc(N3CCN(C)CC3)nc(/C=C/c3ccccc3)n2)n[nH]1 | 0.628 ± 0.19
3 | N#Cc1c(NC(=O)c2cccc3ccccc23)sc2c1CCCC2 [JNK Inhibitor IX] | 0.195 ± 0.75
4 | C[C@@]1(C(=O)Nc2ccc(F)nc2)CCCN1c1nc(Nc2cc(C3CC3)n[nH]2)c2cccn2n1 | -1.16 ± 0.41
5 | CCOC(=O)c1cnc2ccc(-c3cncc(NS(=O)(=O)c4ccccc4)c3)cn12 | 0.507 ± 0.62
6 | CC(C)CC(=O)Nc1n[nH]c2c1CN(C(=O)C1CCN(C)CC1)C2(C)C | 0.0889 ± 0.24
7 | COc1ccc(CNC(=O)Nc2ncc([N+](=O)[O-])s2)cc1 | 0.771 ± 0.6
8 | Cc1ccc(Nc2nccc(N(C)c3ccc4c(C)n(C)nc4c3)n2)cc1S(N)(=O)=O | -0.43 ± 0.49
9 | Clc1ccc(Nc2nnc(Cc3ccncc3)c3ccccc23)cc1 [Vatalanib (PTK787) 2HCl] | -0.254 ± 0.59
10 | Cc1c(F)cc(C(=O)NC2CC2)cc1-c1ccc(C(=O)NCC(C)(C)C)cn1 | -0.342 ± 0.51
11 | COc1cc(Nc2ncc(F)c(Nc3ccc4c(n3)N(COP(=O)(O)O)C(=O)C(C)(C)O4)n2)cc(OC)c1OC [Fostamatinib (R788)] | 0.458 ± 0.74
12 | CCN(CC)CCNC(=O)c1c(C)[nH]c(/C=C2\C(=O)Nc3ccc(F)cc32)c1C [Sunitinib Malate] | -0.049 ± 0.26
13 | CNC(=O)c1nn(C)c2c1C(C)(C)Cc1cnc(Nc3ccc(N4CCN(C)CC4)cc3)nc1-2 | 0.949 ± 0.33
14 | C[C@H]1[C@H](C)CC[C@]2(C(=O)O)CC[C@]3(C)C(=CC[C@@H]4[C@@]5(C)C[C@@H](O)[C@H](O)[C@@](C)(CO)[C@@H]5CC[C@]43C)[C@H]12 [Asiatic Acid] | 0.124 ± 0.46
15 | C[C@@H](N)[C@H]1CC[C@H](C(=O)Nc2ccncc2)CC1 | 0.0727 ± 0.19
16 | N#Cc1c(Oc2ccc(F)c(NC(=O)Cc3cccc(C(F)(F)F)c3)c2)ccc2nc(NC(=O)C3CC3)sc12 | 0.529 ± 0.94
17 | O=S(=O)(NCCNC/C=C/c1ccc(Br)cc1)c1cccc2cnccc12 | -2.86 ± 1.5
18 | CNc1nc(-c2ccc3c(N)n[nH]c3c2)cc(N2C[C@@H](C(=O)NC3CCCCC3)CC[C@H]2C)n1 | 0.0251 ± 0.54
19 | Cc1ccc(C(=O)Nc2ccc(CN3CCN(C)CC3)c(C(F)(F)F)c2)cc1C#Cc1cnc2[nH]ncc2c1 [GZD824 Dimesylate] | -0.246 ± 0.26
20 | CC[C@H](CO)Nc1nc(NCc2ccccc2)c2ncn(C(C)C)c2n1 [Roscovitine (Seliciclib,CYC202)] | 0.283 ± 0.3

Row | SMILES | cell viability z-score within plate
21 | CN1CCN(CCOc2cc(OC3CCOCC3)c3c(Nc4c(Cl)ccc5c4OCO5)ncnc3c2)CC1 [Saracatinib (AZD0530)] | 0.194 ± 0.28
22 | CO[C@H]1C[C@@H]2CC[C@@H](C)[C@@](O)(O2)C(=O)C(=O)N2CCCC[C@H]2C(=O)O[C@H]([C@H](C)C[C@@H]2CC[C@H](n3cnnn3)[C@H](OC)C2)CC(=O)[C@H](C)/C=C(\C)[C@@H](O)[C@@H](OC)C(=O)[C@H](C)C[C@H](C)/C=C/C=C/C=C/1C [Zotarolimus(ABT-578)] | 0.264 ± 0.45
23 | CCC(=O)Nc1cccc(Oc2nc(Nc3ccc(N4CCN(C)CC4)cc3OC)ncc2Cl)c1 | 0.708 ± 0.11
24 | NC(=O)Nc1cc(-c2cccc(F)c2)sc1C(=O)N[C@H]1CCCNC1 | 0.408 ± 0.47
25 | O=C(NC(NC(=S)Nc1ccc(F)c([N+](=O)[O-])c1)C(Cl)(Cl)Cl)C(c1ccccc1)c1ccccc1 (stereo not given) | 0.309 ± 0.51
26 | O=C(Nc1cc(C(F)(F)F)cc(C(F)(F)F)c1)c1cc(Cl)ccc1O | -0.692 ± 0.5
27 | CN1CCN(Cc2ccc(-c3cnc4[nH]cc(-c5ccc6[nH]ccc6c5)c4c3)cc2)CC1 | -0.36 ± 0.19
28 | NC1(c2ccc(-c3nc4ccn5c(=O)[nH]nc5c4cc3-c3ccccc3)cc2)CCC1 | -0.0746 ± 0.54
29 | CCc1cc(Nc2nccc(-c3c(-c4ccc(OC)c(C(=O)Nc5c(F)cccc5F)c4)nc4ccccn34)n2)c(OC)cc1N1CCC(N2CCN(S(C)(=O)=O)CC2)CC1 | 0.744 ± 0.54
30 | COc1cc2c(Nc3ccc(NC(=O)c4ccccc4)cc3)ncnc2cc1OCCCN1CCOCC1 | 0.281 ± 0.48
31 | CNC(=O)c1ccccc1Nc1nc(Nc2ccc(N3CCOCC3)cc2OC)ncc1Cl | 1.3 ± 1.2
32 | CN1CCN(S(=O)(=O)c2ccc(-c3cnc(N)c(C(=O)Nc4cccnc4)n3)cc2)CC1 | 0.448 ± 0.3
33 | NC(=O)Nc1sc(-c2ccc(F)cc2)cc1C(N)=O | -0.156 ± 0.51
34 | CC(C)n1nc(-c2ccc3oc(N)nc3c2)c2c(N)ncnc21 | 0.871 ± 0.17
35 | CC(C)(O)CC(=O)NCCn1ccc2ncnc(Nc3ccc(Oc4cccc(C(F)(F)F)c4)c(Cl)c3)c21 | -0.891 ± 0.77
36 | CN1CCC(CNc2ccc3ncc(-c4cccc(OC(F)(F)F)c4)n3n2)CC1 [SGI-1776 free base] | 0.436 ± 0.2
37 | N#CC(=C(/N)Sc1ccccc1N)/C(C#N)=C(\N)Sc1ccccc1N | -1.01 ± 0.4
38 | CN(C)Cc1cccc(N=C(c2ccccc2)c2c(O)[nH]c3cc(C(=O)N(C)C)ccc23)c1 | 0.69 ± 0.34
39 | CO[C@H]1C[C@@H]2CC[C@@H](C)[C@@](O)(O2)C(=O)C(=O)N2CCCC[C@H]2C(=O)O[C@H]([C@H](C)C[C@@H]2CC[C@@H](O)[C@H](OC)C2)CC(=O)[C@H](C)/C=C(\C)[C@@H](O)[C@@H](OC)C(=O)[C@H](C)C[C@H](C)/C=C/C=C/C=C/1C [Rapamycin (Sirolimus)] | 0.422 ± 0.17
40 | CCN1CCN(Cc2ccc(-c3cc4c(N[C@H](C)c5ccccc5)ncnc4[nH]3)cc2)CC1 | 0.278 ± 0.61
